Rin1-Abl PPI inh: inhibitors of human Rin1-Abl protein interaction. AID 588664. TR-FRET Rin1/Abl binding, biochemical. 360,000 compounds, 0.4% hits. inhibition, % at 7.35 µM; in the data active means inhibition above about 5%, passing the limit was not always enough
CaV13 ICDI inh: Disruptors of the CACNA1D IQ motif to Ca2+-dependent inactivation inhibitor domain association, primary screening, Förster resonance energy transfer in intact living …. inhibition, % at 12.3 µM. AID 743397. 340,000 compounds, 0.098% hits. HEK cells, CFP/YFP FRET ICDI-IQ, plate reader, 10 min; percent FRET-ratio fall versus neutral wells;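 active means mean replicate inhibition of at least 30% and at least 1% of replicates passing that level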;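 further: 0% = median of the neutral control wells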
NPR1 activator: GC-A (human) enzyme activation. activation, % at 10 µM. P16066. HEK293 GC-A cells, cGMP TR-FRET, EC30 ANP; 0% at EC30 ANP, 100% saturating ANP. AID 1671463. 370,000 compounds, 0.14% hits; in the data active means activation above about 40%
NPR2 activator: GC-B (human) receptor activation; HEK293-GC-B cells, CNP EC30, cGMP TR-FRET; 0% at EC30 CNP, 100% saturating CNP; 370,000 compounds, 0.11% hits; activation, % at 10 µM; AID 1920062;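 active means activation at 10 µM reaching about 35% in either raw or pattern-adjusted values, limit read from the data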
Rin1-Abl confirm: Rin1-Abl interaction inhibition confirmation; 1,300 compounds, 49% hits; shares compounds with Rin1-Abl PPI inh; TR-FRET Rin1-Abl binding, purified proteins; inhibition, % at 7.35 µM
GFP quencher: quenches GFP fluorescence, counter-screen for Rin1-Abl inhibitors; shares compounds with Rin1-Abl PPI inh; inhibitors/quenchers counterscreen; inhibition, % at 6.75 µM; 1,300 compounds, 8.5% hits; AID 602125;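 further: ABL1-eGFP fusion protein alone without its partner RIN1-SBP; 0% = protein with vehicle and 100% = wells lacking protein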
GFP quench DR: quenches GFP in dose response, Rin1-Abl counter-screen; shares compounds with Rin1-Abl PPI inh; GFP fluorescence interference/quenching counterscreen; IC50, µM; 230 tested, under 10 active; AID 602182; call rule not given here;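 further: ABL1-eGFP fusion protein alone without its RIN1 binding partner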
Active calls of the source: *; / = not tested or not shown; ! = a repeat was not active. This is a sample that favours compounds with a hit; in the whole collection about 0.67% have one here. Unless noted, no stated cut-off is given here; in the data, active means inhibition above about 6.5%; inactive means the rest.

SMILES	Rin1-Abl PPI inh	CaV13 ICDI inh	NPR1 activator	NPR2 activator	Rin1-Abl confirm	GFP quencher	others
OC[C@@H]1CN(Cc2ccc(-c3ccccc3)cc2)C[C@H](n2cnc3c(NC4CC4)ncnc32)O1	26*	-10	-3	-2	21*	-1	GFP quench DR=>68
NS(=O)(=O)c1ccc(NC(=O)COc2ncnc3c2cnn3-c2ccccc2)cc1	5.5*	-2	-1	-5	6	0
Cc1cccn2c(=O)c3cc(C#N)c(=O)n(-c4c(C)n(C)n(-c5ccccc5)c4=O)c3nc12	-1	-4	3	5	/	/
COc1ccccc1/C=[N+](\[O-])C1SC(=S)N(C)C1(C)C (stereo not drawn)	6.8*	-5	-1	7	-3	0
Cc1ccccc1CNC(=O)CN1CCCc2ccccc21	/	/	-5	-1	/	/
O=C(O)c1cccc2cc(-c3ccccc3)oc(=O)c12	2	-20	3	3	/	/
COc1ccc(OC)c(C(c2c(C)[nH][nH]c2=O)c2c(C)[nH][nH]c2=O)c1	7.9*	-4	1	8	-1	0
COc1ccccc1NC(=O)COC(=O)c1ccccc1OCC(=O)Nc1ccc(SC(F)F)cc1	-2	-4	2	-3	/	/
O=C(CNC(=O)c1ccc(Cl)cc1)OC1CCOC1=O (stereo not drawn)	1	-4	24	-4	/	/
Cc1cc(C(=O)Nc2c[nH]c(=O)[nH]c2=O)ccc1[N+](=O)[O-]	10*	-18	2	-6	-1	-1
Cc1c(S(=O)(=O)N2CCN(C(=O)c3ccco3)CC2)c(=O)n(C)c(=O)n1C	8.2*	18	0	0	-1	0
CCCC(=O)N1CCC[C@]2(CC[C@@H](CCC#N)O2)C1	/	/	2	8	/	/
COc1ccc(CNC(=O)c2cccc3c(-c4cnn(C)c4)coc23)cc1OC	12*	-4	6	10	-2	0
COC(=O)[C@]12C[C@H](CC(=O)NCc3cccc(C(F)(F)F)c3)C(=O)N(Cc3ccco3)C1=C[C@H](C(C)(C)C)O[C@@H]2C	/	/	-16	-17	/	/
CCNc1cc2c(cc1O)CCC1C2CCC2(C)C(O)CCC12 (stereo not drawn)	13*	-7	-5	5	-3	1
Cc1ccc(NC(=O)COC(=O)Cc2c[nH]c3ccccc23)cc1F	10*	-7	0	-4	-2	2
Cc1ccccc1OCCNCC(C)O (stereo not drawn)	9.0*	-6	3	1	-1	0
CCCC(C)NC(=O)Cn1c(=O)c2c(ncn2CCC(C)C)n(Cc2ccccc2)c1=O (stereo not drawn)	0	-4	1	3	/	/
Cc1ccc(C(=O)N2CCCC(CCC(=O)N3CCN(c4ccccn4)CC3)C2)cc1C (stereo not drawn)	9.4*	-5	-1	1	4	-2
COC(=O)[C@]12C[C@H](CC(=O)NCCc3ccccc3OC)C(=O)N(Cc3cccc4ccccc34)C1=C[C@H](C(C)C)O[C@@H]2C1CC1	/	/	-9	0	/	/
CCOc1cc2c(cc1O)CCC1C2CCC2(C)C(O)CCC12 (stereo not drawn)	5	-5	-5	-8	/	/
CC(C)COc1ccc(C(=O)OCC(=O)NCc2cccs2)cc1	6	-9	-2	2	/	/
O=C(O)C1CCN(Cc2oc(CO)cc(=O)c2O)C1 (stereo not drawn)	6	-5	3	-1	/	/
Cc1ccc(S(=O)(=O)N2CCC(C(=O)NCc3cccs3)CC2)cc1	/	/	-2	-2	/	/
CCC(C)(C)C(=O)N1CCc2cc(S(=O)(=O)N(C)Cc3ccco3)ccc21	/	/	1	2	/	/
SMILES	Rin1-Abl PPI inh	CaV13 ICDI inh	NPR1 activator	NPR2 activator	Rin1-Abl confirm	GFP quencher	others
CCOc1ccc(CCNC(=O)CN2C(=O)c3cccnc3Oc3ccc(Cl)cc32)cc1	26*	-1	-2	-4	24*	-2	GFP quench DR=>68
O=C1C(Nc2ccccc2)=CC(c2ccc(O)cc2)N1c1ccccc1 (stereo not drawn)	-2	-2	1	6	/	/
COc1cccc(NC(=O)N2CC[C@@H]3[C@H]2c2cc(-c4cccc(C#N)c4)ccc2N(C)[C@@H]3CO)c1	/	/	-2	2	/	/
CCOc1ccc(C(=O)Nc2nnc(C(C)C)s2)cc1OCC	7.8*	-5	-1	1	-3	0
c1ccc2c(c1)nc(-c1ccncc1)n2CCNc1nc(CN2CCCCC2)cs1	0	-6	0	-1	/	/
Cc1cccc(NC(=O)[C@@H](CC(C)C)NC(=O)[C@@H]2Cc3ccccc3CN2)c1	30*	-13	3	-7	2	1
CS(=O)(=O)c1ccc(OC[C@@H](O)CN2CCC(C(O)(c3ccccc3)c3ccccc3)CC2)cc1	/	/	-15	-18	/	/
COc1cccc(N=C2SC(C(=O)Nc3ccc(F)cc3)CC(=O)N2C)c1 (stereo not drawn)	10*	/	3	-4	-1	-1
CC(C)(C)C(=O)Cn1ncc(N2CCCC2)c(Br)c1=O	-1	0	1	1	/	/
Cn1c(=O)c(=O)n(C)c2cc(S(=O)(=O)N3CCN(Cc4ccc5c(c4)OCO5)CC3)ccc21	/	/	2	0	/	/
COc1cccc(C(=O)n2ccc3ccc(-c4ccc5ccn(Cc6ccc(C#N)cc6)c5c4)cc32)c1	/	/	-1	4	/	/
CC(C)(C)c1ccc(-c2n[nH]c(=S)n2CCCN2CCOCC2)cc1	8.7*	4	-4	-8	7.6*	0
Cc1ccccc1/C=N/N=C1/NC(=O)CCS1	-7	-18	20	-2	/	/
C[C@H](NC(=O)c1nc[nH]c1C(=O)NC1CCN(C(=O)OC(C)(C)C)CC1)C(=O)OC(C)(C)C	2	-5	2	6	/	/
COc1ccc(-n2ncc3c(N4CCCCC4)ncnc32)cc1	6.1*	/	/	/	-4	1
COCCNC(=O)c1cc2c3ccccc3n(C)c2s1	31*	-5	-6	-6	22*	-1	GFP quench DR=>68
COc1ccc(C(=O)Nc2ccccc2C(=O)Nc2ccccc2C(=O)O)cc1	5.6*	-17	6	-9	5	0
CCC(=O)Nc1cccc2c1C(=O)N(C)C2=O	1	-5	-2	0	/	/
CCOC(=O)c1ccc(NC(=O)COc2ccccc2CNC2CCCC2)cc1	31*	-5	0	1	34*	0	GFP quench DR=>68
O=[N+]([O-])c1ccc(N/N=C/c2ccc(O)c(O)c2O)c(S(=O)(=O)N2CCOCC2)c1	14*	-5	3	-4	9.5*	13*
CCc1nnc(NC(=O)c2ccc(OCc3c(C)noc3C)c(OC)c2)s1	1	-1	1	0	/	/
CNc1ncnc2c1ncn2[C@H]1CN(Cc2ccc(-c3ccccc3)cc2)C[C@@H](CO)O1	9.7*	-3	4	2	13*	-2
COc1ccc(C)cc1S(=O)(=O)n1nc(C)cc1C	8.4*	-5	0	7	-3	2
CC(C)(C)c1ccc(-c2cn(C[C@H](Cc3ccccc3)n3c(=O)c4ccccc4n3Cc3ccccc3)nn2)cc1	/	/	2	-6	/	/
O=C(Nc1ccn(CCCN2CCN(c3ncccn3)CC2)c(=O)n1)OCc1ccccc1	8.5*	-5	3	-1	11*	-1
